Assay outcomes as filed in PubChem BioAssay.
Most compounds without a hit are left out; they make up all but 2.1% or so of the library.
Arbovirus anti: blocks arbovirus infection | arbovirus infection cell-based antiviral screen | inhibition, % at 10 µM | actives 0.37% (n = 200,000) | AID 1251; in the data active = inhibition above about 30%
Calpain2 inh: calpain II (pig) inhibition; inhibition, % at 16 µM; AID 1236; purified calpain II, fluorogenic peptide substrate, 30 min; actives 0.37% (n = 220,000);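 active = inhibition above about 50%, limit read from the data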
ROMK primary: modulators of human ROMK potassium channel. B-score at 10 µM. P48048. Tet-inducible ROMK, thallium flux fluorescence; actives lie on both sides. actives 2% (n = 130,000);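 active = signal ratio slope over the read window, or its plate-corrected B-score, at least 3 SD from the plate mean, either direction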;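 also: B-score of the F/F0 ratio slope over 7 to 12 s after thallium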
Target sequence (P48048 whole entry, looked up): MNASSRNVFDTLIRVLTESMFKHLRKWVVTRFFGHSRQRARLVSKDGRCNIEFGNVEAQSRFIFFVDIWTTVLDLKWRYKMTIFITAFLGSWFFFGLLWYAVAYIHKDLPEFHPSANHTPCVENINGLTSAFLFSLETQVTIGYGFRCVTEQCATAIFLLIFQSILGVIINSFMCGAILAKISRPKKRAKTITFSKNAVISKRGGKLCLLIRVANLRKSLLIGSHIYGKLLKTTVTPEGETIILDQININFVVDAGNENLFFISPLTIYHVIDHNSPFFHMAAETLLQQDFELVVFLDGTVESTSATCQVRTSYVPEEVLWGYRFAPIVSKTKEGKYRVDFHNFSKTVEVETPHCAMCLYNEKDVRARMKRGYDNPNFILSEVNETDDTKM
HSV augment: increases HSV replication in cells; maximum fold increase; actives 0.005% (n = 220,000); AID 1956; HSV replication augmentation in cells, fold increase; in the data active = maximum fold increase above about 1.5; inconclusive = no clear call, values can overlap the other calls; tested in PC3 cells
Efa HMGR inh: E. faecalis class II HMG-CoA reductase inhibition. inhibition, % at 10 µM. actives 0.41% (n = 190,000). purified E. faecalis HMGR, NADPH absorbance 340 nm kinetic;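 active = inhibition above a set limit, the median over all tested compounds plus 3 SD, cut at about 9.5% in these data; inconclusive = no clear call, values can overlap the other calls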;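 also: enzyme runs in reverse so mevalonate oxidation gives rising NADPH absorbance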
ROMK retest: retested hit modulating human ROMK potassium channel; shares compounds with ROMK primary; ROMK thallium flux, fluorescence ratio; hits give low values; normalized thallium flux (F/F0 slope) at 10 µM; actives 54% (n = 3,000); AID 1917;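 active = Flux at 10 µM at least 3 SD below or above vehicle control mean in one or both replicates; inconclusive = no clear call, values can overlap the other calls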
Large screens that a line does not name were inactive (follow-up assays come after a bar, where shown).

COc1ccc(C(=O)NCc2nnc(SCC(=O)N3CCc4ccccc43)n2Cc2ccccc2)cc1	none (no result: ROMK primary)
COc1ccccc1NC(=O)CN1CCC(n2nnc3cc(F)ccc32)CC1	none
CC1CCN(S(=O)(=O)c2ccc(NC(=O)CCN3C(=O)c4ccccc4C3=O)cc2)CC1	none
Cn1c(=O)c2c(nc(/C=C/c3cccc(Cl)c3)n2C)n(C)c1=O	none (no result: Arbovirus anti, Calpain2 inh, ROMK primary, Efa HMGR inh)
O=C(Nc1nc(-c2ccccn2)cs1)c1cc2ccccc2o1	none
Cc1ccsc1/C=N/NC(=O)c1cc(-c2ccncc2)nc2ccccc12	ROMK primary 4.8 | ROMK retest inconclusive
COC(=O)c1cc(C)ccc1OCc1ccc([N+](=O)[O-])cc1	ROMK primary -13 (no result: Arbovirus anti, Efa HMGR inh) | ROMK retest inconclusive
CCOc1cc(/C=N/NC(=O)c2ccc(-c3csc(Nc4ccc(C)cc4)n3)cc2)ccc1OCC(=O)O	ROMK primary 3.3 | ROMK retest inconclusive
CC(C)N(Cc1nc(-c2ccccc2)no1)C(=O)CN1C(=O)c2ccccc2C1=O	none
COc1ccc(NS(=O)(=O)c2ccc(NS(C)(=O)=O)cc2)cc1	ROMK primary -3.2 | ROMK retest inactive
O=C(O)c1ccc(COc2ccc(Cl)cc2)o1	none (no result: ROMK primary) | ROMK retest inconclusive
CC1=NOC(=O)/C1=C\c1ccc(-c2ccccc2Br)o1	ROMK primary -8.7 | ROMK retest 0.062
Clc1ccc(COc2cccc(CNCc3ccncc3)c2)cc1	ROMK primary -3.8 | ROMK retest inactive
CCOc1ccc2[nH]c(=O)c(CN(CCO)C(c3nnnn3C3CCCCC3)C(C)C)cc2c1 (configuration not stated)	ROMK primary -2.4 | ROMK retest 0.059
O=C(Cc1ccc([N+](=O)[O-])cc1)Nc1ccc(Cl)cc1	none
CCn1c(=O)c([N+](=O)[O-])c(N2CCN(Cc3ccc4c(c3)OCO4)CC2)c2ccccc21	none (no result: Arbovirus anti, ROMK primary, Efa HMGR inh) | ROMK retest 0.064
CN(CC(O)Cn1c2ccccc2c2ccccc21)S(C)(=O)=O (configuration not stated)	none
CC1CCC(C(C)C)C(OC(=O)C[n+]2cc(-c3ccc(Cl)cc3)n3c2CCC3)C1 (configuration not stated)	ROMK primary -6.59 (no result: Arbovirus anti, Efa HMGR inh) | ROMK retest 0.0473
CN1CCN(/N=C/c2ccc(-c3ccc([N+](=O)[O-])cc3Cl)o2)CC1	ROMK primary -3.8, HSV augment inconclusive | ROMK retest 0.045
CNC(=O)CCCc1nc(-c2ccccc2Cl)no1	ROMK primary 3.1 | ROMK retest inactive
COc1ccc(-c2nnc(SCc3nnc(-c4ccccc4)o3)n2-c2ccccc2)cc1	none (no result: ROMK primary)
CC(C)(C)c1ccc(-c2cn(-c3ccc(Br)cc3)c3[n+]2CCCS3)cc1	ROMK primary -2.5 | ROMK retest 0.055
CN1CCN(S(=O)C23CC4CC(CC(C4)C2)C3)CC1 (configuration not stated)	none
O=C1NN(c2ccccc2)C(=O)/C1=C/c1ccc(Sc2cccc3ccccc23)o1	ROMK primary -3.9 | ROMK retest 0.067
O=C(CCCN1C(=O)/C(=C\c2ccccc2)SC1=S)Nc1ccc(O)cc1	none
CCn1cc(C(=O)OCC(=O)OC2CC(C)CCC2C(C)C)c(=O)c2ccc(C)nc21 (configuration not stated)	ROMK primary 2.74 | ROMK retest 0.0636
CCN(CC)c1ccc(/C=c2\sc3nc4ccccc4n3c2=O)c(O)c1	ROMK primary -4.8 (no result: HSV augment) | ROMK retest 0.03
COc1ccc(OC)c(C2=NOC(C(=O)NCc3ccccn3)C2)c1 (configuration not stated)	none (no result: ROMK primary, HSV augment) | ROMK retest inactive
O=C(O)c1cc2c(s1)-c1ccccc1OC2	none (no result: ROMK primary) | ROMK retest inconclusive
NC(=O)C1CCN(c2ncnc3c2c(-c2ccccc2)cn3-c2ccccc2)CC1	none (no result: ROMK primary) | ROMK retest 0.0635
C/C(=N\O)C(=O)NCCN(C)C	none
Cc1ccc(-c2ccc(/C=N/O)o2)cc1[N+](=O)[O-]	none
CS(=O)(=O)n1nc(OC(=O)c2cccc3ccccc23)cc1N	none
C(/C=C/c1ccccc1)=N/N1CCN(c2ccccc2)CC1	none (no result: ROMK primary)
O=C(NCc1ccccn1)C1CC(c2ccccc2O)=NO1 (configuration not stated)	ROMK primary 2.6 | ROMK retest inactive
S=C(c1ccc(-c2cccc(Cl)c2)o1)N1CCCCC1	none (no result: ROMK primary)
COc1ccc(S(=O)(=O)N2CCC(N3CCN(c4ccccc4OC)CC3)CC2)cc1	none (no result: Arbovirus anti, Efa HMGR inh)
CCOC(=O)c1[nH]c2c(c1C)C(=O)CC(c1ccc(OC)c(OC)c1)C2 (configuration not stated)	none
CC(=NCc1ccco1)c1c(O)n(C2CCCCC2)c(=O)[nH]c1=O	ROMK primary -2.8 | ROMK retest 0.058
N#CC1=C(N)N(c2ccccc2)C(c2ccccc2)C1(C#N)C#N (configuration not stated)	ROMK primary -3 (no result: Calpain2 inh) | ROMK retest 0.055
O=S(=O)(NCc1cccc(C(F)(F)F)c1)NCc1ccccc1F	none (no result: ROMK primary, HSV augment)
C=C(C)CNC(=S)Nc1cccc(S(=O)(=O)NC2=NCCC2)c1	none
CC(C)=CCN1CCN(Cc2cnc(-c3ccccc3)s2)CC1CCO (configuration not stated)	none
COCCNC(=O)/C(C#N)=C/c1c(F)cccc1Cl	ROMK primary -3.72 | ROMK retest 0.0374
Cc1cc2c(cc1S(=O)(=O)N(C)c1ccccc1)NC(=O)CO2	ROMK primary -5 | ROMK retest 0.053
O=C(N/N=C/c1ccsc1)c1cc(-c2ccncc2)nc2ccccc12	ROMK primary 3 | ROMK retest inactive
COc1ccc(NC(=O)CN2CCN(C(=S)NC3CCCC3)CC2)cc1	none (no result: Arbovirus anti, ROMK primary, Efa HMGR inh)
CC(C)CNC(=O)c1c(N)n(/N=C/c2cccnc2)c2nc3ccccc3nc12	none (no result: Arbovirus anti, Calpain2 inh, HSV augment, Efa HMGR inh)
C=CCOc1ccc(Br)cc1CNC(C)(C)CO	none (no result: ROMK primary)
Cc1ccccc1NS(=O)(=O)c1cc(S(C)(=O)=O)ccc1Cl	none | ROMK retest inactive
Nc1c(C=C2C=CC(=O)C=C2)c(=O)nc2snc(SCc3ccccc3)n12	none (no result: Arbovirus anti, ROMK primary, Efa HMGR inh) | ROMK retest inconclusive
CCOC(=O)c1ccc(NNC(=O)CC)c([N+](=O)[O-])c1	none
CCn1c(CNc2cccc(Cl)c2)nnc1SCC(=O)OC1CCCCC1	none (no result: ROMK primary, HSV augment) | ROMK retest 0.0621
CCN(CC)c1c([N+](=O)[O-])c(=O)n(C)c2ccccc12	none
CC(C)COc1ccc(C(=O)OC2CC(C)(C)OCC2CN(C)C)cc1 (configuration not stated)	ROMK primary -3.7 | ROMK retest 0.055
O=C(CC1=NCCNC(c2ccccc2)C1)c1ccccc1O (configuration not stated)	ROMK primary -2.28 (no result: HSV augment) | ROMK retest inconclusive
CCCCCc1ccc(OCCCC[n+]2ccc(C)cc2)c(CCCCC)c1	ROMK primary -5.65 | ROMK retest 0.0474
Cc1cccc(OCCSCc2nc3ccccc3[nH]2)c1	none
CC(CC(=O)O)Nc1ccccc1O (configuration not stated)	none | ROMK retest inactive
